SMILES strings stand for the structures. Values joined by “and” are separate entries in the source; they are usually repeats but may differ in a detail not shown here. Equal entries are not always repeated. Results filed as inconclusive are left out. Active and inactive are the calls of the source. Unless noted, the call rests on the fitted dose curve.

The target of assay [1] is Glucocorticoid receptor (Homo sapiens) (UniProt P04150). The assay is described as follows: qHTS assay for small molecule agonists of glucocorticoid receptor signaling (AID 588532; active means well fitted curve in the direction sought with a large enough effect in the signal ratio, with a control signal flat; the % refers to the signal ratio;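 further: 100% = dexamethasone at 0.1 µM and 0% = DMSO only wells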). The settings on record: HeLa MMTV-bla, beta-lactamase ratio, agonist, 18 h; stronger effect = higher value; percent of dexamethasone control, DMSO zero. The procedure, abridged:
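Cells were plated and rested 3-5 h at 37 C, compounds were added in titration and incubated 18 h, then CCF4 substrate was loaded for 2 h at RT before reading blue/green fluorescence. EC50 came from Hill-equation fitting.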
(qHTS replaces the single test concentration by a dilution series.)

Assay [2] is described as follows: qHTS assay for small molecule antagonists of peroxisome proliferator-activated receptor delta signaling (AID 588535; active means well fitted inhibition curve with a large enough effect in the signal ratio, with a control signal flat, not every such curve was filed as active; the % refers to the signal ratio;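 on max response: cells co-treated with a PPAR-delta agonist as stimulator during compound exposure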). The following applies: HEK293T PPARd-UAS-bla, beta-lactamase FRET ratio, 18 h; 460 nm channel. The procedure, abridged: (§1)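 Beta-lactamase reporter read-out (405 nm excitation, 460/530 nm emission) after CCF4 loading for 2 hrs at RT. HEK293T PPAR-delta-UAS-bla cells, 2% charcoal/dextran FBS, compounds for 18 hrs at 37 C. Hill fit gave IC50 and efficacy.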

In assay [3] the target is Peroxisome proliferator-activated receptor delta (Homo sapiens) (UniProt Q03181). The description is as above. The gist of the method: as §1
Peroxisome proliferator-activated receptor delta (Homo sapiens), sequence (Q03181 whole entry, looked up): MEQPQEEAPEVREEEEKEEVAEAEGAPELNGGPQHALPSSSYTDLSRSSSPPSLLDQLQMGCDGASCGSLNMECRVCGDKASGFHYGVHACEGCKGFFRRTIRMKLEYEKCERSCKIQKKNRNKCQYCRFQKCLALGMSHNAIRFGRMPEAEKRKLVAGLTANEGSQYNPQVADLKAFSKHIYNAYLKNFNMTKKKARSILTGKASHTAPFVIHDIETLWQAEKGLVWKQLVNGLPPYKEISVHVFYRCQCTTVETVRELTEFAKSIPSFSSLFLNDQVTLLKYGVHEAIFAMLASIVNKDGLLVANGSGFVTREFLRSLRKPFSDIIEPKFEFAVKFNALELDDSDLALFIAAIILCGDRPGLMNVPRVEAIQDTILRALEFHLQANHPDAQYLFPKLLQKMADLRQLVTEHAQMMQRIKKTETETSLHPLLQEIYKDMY
For assay [4], the target named is Vitamin D3 receptor (Homo sapiens) (UniProt P11473). The assay is described as follows: qHTS assay for small molecule antagonists of vitamin D receptor signaling (AID 588541).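 Further: receptor activated by calcitriol during compound treatment; series mostly up to about 77 µM; on the % scale 0 is the no-effect control and ±100 the full control effect.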 The procedure, abridged:
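VDR-UAS-bla HEK293T cells in 2% charcoal-stripped FBS were stimulated with 1-alpha,25-dihydroxyvitamin D3 (3 nM final) plus compound for 16 h at 37 C. The beta-lactamase CCF4 readout was normalized to 50 nM agonist and DMSO, and Hill fits gave IC50.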

Assay [5] has the same target. The assay is described as follows: qHTS assay for small molecule agonists of vitamin D receptor signaling (AID 588543).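 Further: 0% = DMSO basal and 100% = reference agonist control.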 The gist of the method:
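Measured: β-lactamase reporter activity (CCF4, 405 nm excitation, 460/530 nm emission) in HEK293T VDR-UAS-bla cells after 16 h compound exposure at 37 °C. Normalization against 50 nM 1α,25-dihydroxyvitamin D3 and DMSO; Hill-fit EC50.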

The nature of assay [6]: qHTS assay for small molecule agonists of retinoid X receptor alpha signaling (AID 588544).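 On activation: 0% = DMSO basal wells and 100% = reference agonist.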 The settings on record: HEK293T RXRa-UAS-bla, beta-lactamase reporter, 18 h; 530 nm emission.
For assay [7], the target named is Retinoic acid receptor RXR-alpha (Homo sapiens) (UniProt P19793). The description is as above.
Retinoic acid receptor RXR-alpha (Homo sapiens), sequence (P19793 whole entry, looked up): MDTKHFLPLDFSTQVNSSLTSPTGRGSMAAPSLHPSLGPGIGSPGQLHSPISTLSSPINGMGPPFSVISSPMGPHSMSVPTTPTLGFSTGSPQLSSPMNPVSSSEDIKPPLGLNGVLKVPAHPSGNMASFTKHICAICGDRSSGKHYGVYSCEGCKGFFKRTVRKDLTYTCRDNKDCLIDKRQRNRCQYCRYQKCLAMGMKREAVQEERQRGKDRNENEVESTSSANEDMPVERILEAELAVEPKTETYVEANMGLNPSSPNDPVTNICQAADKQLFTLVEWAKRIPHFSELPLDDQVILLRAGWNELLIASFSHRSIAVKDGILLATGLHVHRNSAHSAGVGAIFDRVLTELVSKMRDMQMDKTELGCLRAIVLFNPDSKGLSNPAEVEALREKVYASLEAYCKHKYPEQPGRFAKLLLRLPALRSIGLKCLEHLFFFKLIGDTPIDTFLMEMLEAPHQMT
Assay [8] deals with Thyroid hormone receptor beta (Homo sapiens) (UniProt P10828). Kind of assay: qHTS assay for small molecule agonists of thyroid hormone receptor beta signaling (AID 588545).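 Further: 0% = DMSO only and 100% = 10 nM T3.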 The gist of the method:
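Compounds were tested as agonists in TR-UAS-bla-GripTite HEK 293 cells. After 18 hrs at 37 C, CCF4 substrate was added and fluorescence read after 2 hrs at room temperature.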

The nature of assay [9]: qHTS assay for small molecule antagonists of retinoid X receptor alpha signaling (AID 588546; active means well fitted inhibition curve with a large enough effect in the signal ratio, with a control signal flat, not every such curve was filed as active; the % refers to the signal ratio;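 further: cells stimulated with 9-cis-retinoic acid as agonist; on the % scale 0 is the no-effect control and ±100 the full control effect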). The following applies: HEK293T RXRa-UAS-bla, beta-lactamase ratio, antagonist mode; measured here: W530 green channel, cytotoxicity proxy. The procedure, abridged:
(§2)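 Beta-lactamase reporter inhibition, read as CCF4 fluorescence ratio (ex 405, em 460/530 nm) after 2 h at RT. HEK293T UAS-bla cells, 2500/well, were stimulated with 9-cis-RA at 500 or 100 nM final alongside test compound for 18 h at 37 C.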

The target of assay [10] is Retinoic acid receptor RXR-alpha (Homo sapiens) (UniProt P19793). Described as above. The following applies: HEK293T RXRa-UAS-bla, beta-lactamase ratio, antagonist mode. The gist of the method:
as §2

The target in assay [11] is Thyroid hormone receptor beta (Homo sapiens) (UniProt P10828). The assay is described as follows: qHTS assay for small molecule antagonists of thyroid hormone receptor beta signaling (AID 588547; active means well fitted inhibition curve with a large enough effect in the signal ratio, with a control signal flat, not every such curve was filed as active; the % refers to the signal ratio;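 further: cells stimulated with 0.4 nM T3 agonist during compound exposure; series mostly up to about 77 µM; on the % scale 0 is the no-effect control and ±100 the full control effect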). The settings on record: TR-UAS-bla HEK293, beta-lactamase ratio, antagonist mode, 18 h. The gist of the method: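 TR-UAS-bla GripTite HEK293 cells in 2% charcoal/dextran FBS medium; compounds 0.59 nM to 92 uM with T3 at 0.4nM final, 18 h at 37 C. Beta-lactamase read by CCF4 fluorescence (460/530 nm); Hill fits gave IC50 and efficacy.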
Thyroid hormone receptor beta (Homo sapiens), sequence (P10828 whole entry, looked up): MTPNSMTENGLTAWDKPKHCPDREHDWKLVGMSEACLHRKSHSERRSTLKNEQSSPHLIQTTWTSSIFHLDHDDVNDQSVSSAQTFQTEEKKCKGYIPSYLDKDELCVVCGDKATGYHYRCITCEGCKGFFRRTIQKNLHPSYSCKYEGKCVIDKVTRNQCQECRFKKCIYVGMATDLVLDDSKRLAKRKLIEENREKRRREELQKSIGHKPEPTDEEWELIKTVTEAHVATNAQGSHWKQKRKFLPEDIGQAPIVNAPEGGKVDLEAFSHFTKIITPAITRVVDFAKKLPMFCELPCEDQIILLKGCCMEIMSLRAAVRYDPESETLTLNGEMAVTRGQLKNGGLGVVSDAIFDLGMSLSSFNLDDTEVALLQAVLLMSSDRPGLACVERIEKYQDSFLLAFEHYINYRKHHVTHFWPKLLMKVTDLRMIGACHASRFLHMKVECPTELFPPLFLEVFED

Assay [12] addresses Voltage-gated inwardly rectifying potassium channel KCNH2 (Homo sapiens) (UniProt Q12809). The assay is described as follows: qHTS Assay for Small Molecule Inhibitors of the Human hERG Channel Activity (AID 588834; active means well fitted inhibition curve with a large enough effect;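 further: top concentration of the series differs between compounds; on the % scale 0 is the no-effect control and ±100 the full control effect; lower thallium flux fluorescence means stronger hERG block; nearly all actives have a fitted effect of over 50% in size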). The gist of the method: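 Homogeneous FluxOR thallium flux assay using hERG-expressing U2OS cells (BacMam). Compound treatment about 10 minutes preceded stimulation; reduced fluorescence taken as channel block.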

A short description of assay [13]: qHTS assay for small molecule agonists of the antioxidant response element (ARE) signaling pathway (AID 651741; active means well fitted activation curve with a large enough effect in the signal ratio; the % refers to the signal ratio; further: % of control where 0% means no effect). The gist of the method: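 HepG2 ARE-bla reporter cells, 2,000/well; 5 h settle at 37 C/5% CO2; compound pin transfer (23 nL, DMSO); 16 h at 37 C; LiveBLAzer B/G FRET substrate, 2 h RT; fluorescence intensity read.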
Assay [14] addresses Peroxisome proliferator-activated receptor gamma (Homo sapiens) (UniProt P37231). Kind of assay: qHTS assay for small molecule agonists of peroxisome proliferator-activated receptor gamma signaling (AID 588536; active means well fitted curve in the direction sought with a large enough effect in the signal ratio, with a control signal flat, not every such curve was filed as active; the % refers to the signal ratio;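 further: 0% = DMSO basal wells and 100% = rosiglitazone at 2 µM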). The procedure, abridged: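 Beta-lactamase reporter read-out: CCF4 fluorescence (ex 405, em 460/530 nm) after 2 h at RT. HEK293 GeneBLAzer cells were treated for 16 h at 37 C. Hill fits gave EC50 and efficacy versus 2 uM rosiglitazone (100%) and DMSO (0%).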

Assay [15] has the same target. The assay is described as follows: qHTS assay for small molecule antagonists of peroxisome proliferator-activated receptor gamma signaling (AID 588537; active means well fitted inhibition curve with a large enough effect in the signal ratio, with a control signal flat, not every such curve was filed as active; the % refers to the signal ratio;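 further: reporter cells co-stimulated with 50 nM rosiglitazone agonist during compound treatment; % of control where 0% means no effect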). The procedure, abridged: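 Read-out: CCF4 fluorescence (ex 405, em 460/530 nm) after 2 h at RT. Cells were HEK293 carrying a UAS-bla reporter and treated 16 h at 37 C with compound plus rosiglitazone (50 nM final). Normalized to rosiglitazone and DMSO.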

A short description of assay [16]: qHTS assay for small molecule activators of the p53 signaling pathway (AID 651743; active means well fitted activation curve with a large enough effect in the signal ratio, not every such curve was filed as active; the % refers to the signal ratio; further: series mostly up to about 92 µM; % of control where 0% means no effect). The settings on record: HCT-116 p53RE-bla, beta-lactamase FRET ratio, 16 h; stronger effect = higher value. The procedure, abridged: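 Reporter: beta-lactamase driven by p53 response elements, stably integrated in HCT-116 cells. Cells seeded at 4,000/well, 5 h preincubation, compound (DMSO) 16 h at 37 C; B/G FRET substrate 2 h RT; fluorescence intensity read.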

Assay [17] deals with Glucocorticoid receptor (Homo sapiens) (UniProt P04150). Kind of assay: qHTS assay for small molecule antagonists of glucocorticoid receptor signaling (AID 588533; active means well fitted inhibition curve with a large enough effect in the signal ratio, with a control signal flat, not every such curve was filed as active; the % refers to the signal ratio; further: on the % scale 0 is the no-effect control and ±100 the full control effect). The procedure, abridged:
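Antagonist-mode qHTS: compound titrations added to GRE-bla HeLa cells, then dexamethasone 2 nM final; 18 h, 37 C. CCF4 FRET fluorescence normalized to dexamethasone and DMSO; IC50 from Hill fit.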

Assay [18] in a line: qHTS assay for small molecule activators of the nuclear factor-kappa B (NF-kB) signaling pathway (AID 651749; active means well fitted activation curve with a large enough effect in the signal ratio; the % refers to the signal ratio; further: series mostly up to about 77 µM; % of control where 0% means no effect). The settings on record: NF-kB-bla ME-180 cells, beta-lactamase FRET ratio, 16 h; stronger effect = higher value. The procedure, abridged: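 NF-kB-bla ME-180 cells, 2,000/well; 23 nL compound or DMSO pinned; 16 hr, 37C/5% CO2; beta-lactamase FRET read-out.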

Voltage-gated inwardly rectifying potassium channel KCNH2 (Homo sapiens), sequence (Q12809 whole entry, looked up): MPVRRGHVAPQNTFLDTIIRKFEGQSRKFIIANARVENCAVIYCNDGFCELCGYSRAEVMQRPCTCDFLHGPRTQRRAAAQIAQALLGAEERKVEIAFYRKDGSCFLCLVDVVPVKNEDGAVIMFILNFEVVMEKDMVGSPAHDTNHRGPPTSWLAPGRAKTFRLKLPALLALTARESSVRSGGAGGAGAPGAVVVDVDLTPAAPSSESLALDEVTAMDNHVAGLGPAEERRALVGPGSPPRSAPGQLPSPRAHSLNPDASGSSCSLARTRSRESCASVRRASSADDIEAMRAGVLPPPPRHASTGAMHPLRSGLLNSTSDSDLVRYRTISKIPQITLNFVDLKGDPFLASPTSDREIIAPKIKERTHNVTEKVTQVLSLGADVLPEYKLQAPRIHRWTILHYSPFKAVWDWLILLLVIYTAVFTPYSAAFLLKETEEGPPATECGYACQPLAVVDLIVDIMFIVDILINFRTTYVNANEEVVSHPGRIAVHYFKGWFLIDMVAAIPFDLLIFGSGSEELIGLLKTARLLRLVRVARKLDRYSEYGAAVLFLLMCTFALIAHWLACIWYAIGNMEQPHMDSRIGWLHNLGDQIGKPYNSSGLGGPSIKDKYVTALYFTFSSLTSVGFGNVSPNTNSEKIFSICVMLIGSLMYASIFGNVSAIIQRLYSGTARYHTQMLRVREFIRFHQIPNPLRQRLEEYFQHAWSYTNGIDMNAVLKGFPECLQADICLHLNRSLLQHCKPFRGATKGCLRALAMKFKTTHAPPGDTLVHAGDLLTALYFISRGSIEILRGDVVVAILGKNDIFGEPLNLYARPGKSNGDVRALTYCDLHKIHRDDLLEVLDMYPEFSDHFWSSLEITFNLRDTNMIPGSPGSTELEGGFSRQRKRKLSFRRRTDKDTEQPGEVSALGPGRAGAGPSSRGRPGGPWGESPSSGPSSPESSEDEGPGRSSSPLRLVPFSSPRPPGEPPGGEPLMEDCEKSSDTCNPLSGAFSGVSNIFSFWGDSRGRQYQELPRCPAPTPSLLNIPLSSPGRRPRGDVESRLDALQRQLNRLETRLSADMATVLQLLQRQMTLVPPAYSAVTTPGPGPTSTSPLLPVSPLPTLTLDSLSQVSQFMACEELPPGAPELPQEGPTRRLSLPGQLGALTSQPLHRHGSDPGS
Glucocorticoid receptor (Homo sapiens), sequence (P04150 whole entry, looked up): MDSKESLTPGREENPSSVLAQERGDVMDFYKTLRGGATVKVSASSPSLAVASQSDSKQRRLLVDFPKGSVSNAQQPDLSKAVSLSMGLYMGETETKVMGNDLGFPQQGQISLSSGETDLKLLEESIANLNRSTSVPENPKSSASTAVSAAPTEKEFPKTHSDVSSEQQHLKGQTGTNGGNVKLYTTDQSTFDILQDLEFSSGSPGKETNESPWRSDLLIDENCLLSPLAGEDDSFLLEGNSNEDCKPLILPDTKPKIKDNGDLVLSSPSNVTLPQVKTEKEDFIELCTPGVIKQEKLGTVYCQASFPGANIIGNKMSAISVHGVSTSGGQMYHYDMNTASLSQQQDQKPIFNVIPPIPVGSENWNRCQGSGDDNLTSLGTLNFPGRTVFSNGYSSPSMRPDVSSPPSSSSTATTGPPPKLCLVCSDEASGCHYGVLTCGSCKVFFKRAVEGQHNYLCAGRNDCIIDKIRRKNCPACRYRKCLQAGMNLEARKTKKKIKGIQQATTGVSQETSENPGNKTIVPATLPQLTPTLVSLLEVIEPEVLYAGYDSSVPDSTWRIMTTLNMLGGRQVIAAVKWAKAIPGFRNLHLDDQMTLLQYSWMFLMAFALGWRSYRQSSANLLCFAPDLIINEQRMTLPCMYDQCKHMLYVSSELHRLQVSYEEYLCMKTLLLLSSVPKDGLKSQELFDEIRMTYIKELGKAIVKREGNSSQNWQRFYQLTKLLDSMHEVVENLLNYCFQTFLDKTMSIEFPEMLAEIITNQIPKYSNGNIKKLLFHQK
Peroxisome proliferator-activated receptor gamma (Homo sapiens), sequence (P37231 whole entry, looked up): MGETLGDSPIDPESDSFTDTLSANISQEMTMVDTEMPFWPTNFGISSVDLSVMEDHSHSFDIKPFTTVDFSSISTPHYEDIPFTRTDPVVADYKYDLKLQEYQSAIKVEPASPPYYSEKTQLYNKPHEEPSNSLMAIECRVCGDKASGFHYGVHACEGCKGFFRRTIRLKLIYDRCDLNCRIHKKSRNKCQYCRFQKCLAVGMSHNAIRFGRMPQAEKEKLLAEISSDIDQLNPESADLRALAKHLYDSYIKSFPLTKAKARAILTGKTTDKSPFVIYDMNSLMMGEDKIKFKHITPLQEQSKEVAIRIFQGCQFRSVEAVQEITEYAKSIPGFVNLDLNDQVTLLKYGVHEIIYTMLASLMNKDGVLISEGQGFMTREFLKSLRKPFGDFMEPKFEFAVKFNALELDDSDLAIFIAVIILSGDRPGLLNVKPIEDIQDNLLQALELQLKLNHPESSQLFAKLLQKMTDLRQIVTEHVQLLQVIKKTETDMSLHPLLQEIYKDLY
Vitamin D3 receptor (Homo sapiens), sequence (P11473 whole entry, looked up): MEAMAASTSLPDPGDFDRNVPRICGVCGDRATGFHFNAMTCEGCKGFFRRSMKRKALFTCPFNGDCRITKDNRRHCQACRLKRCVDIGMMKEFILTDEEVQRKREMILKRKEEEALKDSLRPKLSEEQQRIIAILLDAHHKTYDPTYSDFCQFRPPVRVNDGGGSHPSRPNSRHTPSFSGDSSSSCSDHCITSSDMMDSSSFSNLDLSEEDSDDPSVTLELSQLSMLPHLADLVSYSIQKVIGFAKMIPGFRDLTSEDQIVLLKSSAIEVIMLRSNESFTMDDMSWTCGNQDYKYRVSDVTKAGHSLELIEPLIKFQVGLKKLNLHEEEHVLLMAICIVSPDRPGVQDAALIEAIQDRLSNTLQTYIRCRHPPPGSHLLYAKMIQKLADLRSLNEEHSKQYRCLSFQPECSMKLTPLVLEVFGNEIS

For the molecule `C=C(C)C(=O)OCC(C)O` (stereo unspecified), the activation in [1] is -4.2% (inactive). The max response was 24.5% in assay [2], -4.4% in assay [6], -2% in assay [9] and 5.46% (inactive) in assay [10]. Moreover, the Potency result in [3], in assay [12] and in assay [13] was “inactive” in each case. Besides, the molecule was called inactive in assay [4], in [5], in assay [7] and in [8]. In assay [11], the activity change % (negative = inhibition) is 11.2% (inactive).

Regarding `C1CCCC1`, the activation in [1] was 2.06% (inactive); in assay [16] it was -0.131% (inactive). Further, the result in assay [14], in assay [15], in [4], in [5], in assay [7] and in assay [8] was inactive. The max response in assay [6] was -15.2%; in assay [9], -15.6%; in [10], -5.52% (inactive). For the same molecule, in assay [11], the activity change % (negative = inhibition) was -1.41% (inactive). In addition, the Potency result in assay [12] and in [13] was “inactive” throughout.

As for `O=C1OC(=O)c2c(Br)c(Br)c(Br)c(Br)c21`, the molecule was classed as inactive in assay [17], in assay [14], in assay [15], in [4], in assay [5] and in assay [7]. In addition, in [8], the result was inactive. The max response in assay [2] is 19.7% and -28%; in assay [6] it was -2.51% and -8.84%; in assay [9] it was -0.218% and -8.01%; in assay [10], 6.1% (inactive) and -5.43% (inactive). The Potency result in assay [3] and in assay [12] was “inactive” each time. Also, in [11], the activity change % (negative = inhibition) is 7.07% (inactive) and -6.85% (inactive). In assay [18], the activation was 0.149% (inactive) and 3.05% (inactive).

Regarding `C[C@@H]1CC2(OC[C@]3(C)O[C@H]23)O[C@H]2C[C@@]3(C)[C@@H]4CC[C@H]5C(C)(C)C(O[C@@H]6OC[C@@H](O)[C@H](O)[C@H]6O)CC[C@@]56C[C@@]46CC[C@]3(C)[C@@H]12` (stereo partly specified), the activation is -8.99% (inactive) in [1], -7.18% (inactive) in assay [16] and -1.67% (inactive) in [18]. The call in assay [8] was inactive. For the same molecule, the activity change % (negative = inhibition) in assay [11] was 4.18% (inactive).

For `O=C(O)c1cc(Cl)cc(Cl)c1`, the max response in assay [2] was 29.5%; in assay [6], -6.8%; in assay [9], -0.682%; in assay [10], 11.3% (inactive). The Potency entry in assay [3] and in [12] was “inactive” throughout. Moreover, the outcome in [14], in assay [15] and in [7] was inactive. Besides, in [11], the activity change % (negative = inhibition) is 6.89% (inactive). In assay [16], the activation was 1.56% (inactive).

Take `OC/C(Br)=C(\Br)CO`: the molecule was called inactive in assay [17], in assay [14], in [15], in [4], in [5] and in [7]. Also, the outcome in assay [8] was inactive. For the same molecule, the max response is -4.05% in [6], -2.68% in [9] and -0.311% (inactive) in assay [10]. Moreover, in assay [11], the activity change % (negative = inhibition) was -11.8% (inactive). Also, in assay [12], the Potency entry was “inactive”. Besides, the activation in assay [18] is 0.22% (inactive).

In the case of `Cc1cscn1`, the max response in assay [2] was -36.6%; in assay [6], -3.55%; in [9], -2.99%; in [10] it was 3.21% (inactive). The Potency entry in assay [3] and in assay [13] was “inactive” in each case. Besides, the outcome in [14], in [4], in assay [5], in [7] and in assay [8] was inactive. In assay [11], the activity change % (negative = inhibition) was 9.8% (inactive). Further, the activation in [16] is -1.86% (inactive); in assay [18], -0.548% (inactive).

For `CCCCCCCCN`, the max response in assay [2] was 13.3%; in [6], -7.59%; in assay [9], 2.38%; in assay [10], 13.9% (inactive). The Potency result in assay [3], in [12] and in [13] was “inactive” throughout. Also, the molecule was classed as inactive in assay [14], in assay [15], in assay [4], in assay [5], in assay [7] and in assay [8]. Besides, the activity change % (negative = inhibition) in assay [11] was 5.95% (inactive). Also, the activation was -1.65% (inactive) in [16] and -1.11% (inactive) in assay [18].

The values above are taken from PubChem BioAssay (NCATS).
